# From PubChem
# Compounds with a hit are over-represented: about 2.2% of the library has one in this group of screens.
# KLF5 inh = suppresses KLF5 promoter-driven expression. AID 1700. actives 0.23% (n = 290,000). inhibition, % at 5 µM. DLD-1 KLF5 promoter-luciferase reporter, luminescence;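 active = inhibition above a per-plate limit of that plate's mean compound inhibition plus 3 SD, cut at about 60% in these data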;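 also: 0% = DMSO wells and 100% = LY294002 at 200 µM; higher means less KLF5 promoter-driven luciferase light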
# BaF3 parental = parental Ba/F3 viability inhibition as JAK2V617F counter-screen | inhibition, % at 5.6 µM | AID 1486 | CellTiter-Glo ATP luminescence | actives 1.1% (n = 220,000);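 active = inhibition above a per-campaign cutoff, the mean inhibition of all tested compounds plus 3 SD, cut at about 27% in these data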;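 also: 0% = DMSO wells and 100% = JAK Inhibitor I control wells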
# IEC-6 tox-1 = kills IEC-6 intestinal cells in KLF5 counter-screen. IEC-6 cytotoxicity, luminescence viability. inhibition, % at 5 µM. actives 0.78% (n = 290,000). AID 1825;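 also: 0% = plate median of test compound wells and 100% = cytotoxic reference compound wells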
# APP 5UTR inh = APP translation inhibition; SH-SY5Y APP 5'UTR-luciferase reporter, luminescence; AID 1285; inhibition, % at 2 µM; actives 0.82% (n = 190,000);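 active = inhibition above a set limit, derived from the sample mean plus 3 SD, cut at about 45% in these data; inconclusive = one replicate passes the limit while the other fails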
# aSyn 5UTR inh = MLPCN primary screen, SNCA 5' untranslated region | alpha-synuclein 5'UTR reporter, inhibitor activity | inhibition, % (tested at 7.5 µM) | actives 0.82% (n = 300,000) | AID 1813; in the data active = inhibition above about 60%; inconclusive = no clear call, values can overlap the other calls;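 also: H4 neuroglioblastoma cells stably carrying SNCA 5'UTR luciferase fusion; 0% = DMSO wells and 100% = positive control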
# Ba/F3 V617F tox = loss of viability in JAK2V617F-driven Ba/F3 cells | Ba/F3 EpoR-JAK2V617F viability, ATP luminescence | inhibition, % at 5.6 µM | actives 1.1% (n = 220,000) | AID 1446;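 active = inhibition above the campaign mean plus 3 SD over all tested compounds, cut at about 24% in these data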;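 also: cytokine-independent growth of Ba/F3 cells driven by EpoR plus mutant JAK2; 0% = DMSO-treated cells and 100% = JAK inhibitor I control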
# KLF5 confirm = KLF5 inhibition, confirmation assay; shares compounds with KLF5 inh; DLD-1 KLF5 promoter firefly luciferase reporter, luminescence; inhibition, % at 4 µM; actives 79% (n = 610);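 active = inhibition above a set limit taken from the earlier primary screen, cut at about 63% in these data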;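 also: 0% = DMSO wells and 100% = LY294002 at 200 µM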
# IEC-6 tox-2 = rat IEC-6 cytotoxicity, KLF5 inhibitor counter-screen; actives 56% (n = 610); IEC-6 rat intestinal cells, viability luminescence; shares compounds with KLF5 inh; AID 1905; inhibition, % at 4 µM; in the data active = inhibition above about 23%;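 also: cells exposed to compounds for 48 hours before viability read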
# IEC-6 tox confirm = confirmation of cytotoxic compounds in rat IEC-6 intestinal epithelial cells; inhibition, % at 5 µM; actives 63% (n = 1,900); shares compounds with IEC-6 tox-1; IEC-6 rat intestinal epithelial viability, luminescence; AID 1907;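 also: 0% = vehicle and 100% = reference cytotoxic drug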
# * = called active by the depositor; ? = inconclusive; / = no result shown. Rule as the data show it, unless noted: active = inhibition above about 22%; inactive = the rest.
SMILES,KLF5 inh,BaF3 parental,IEC-6 tox-1,APP 5UTR inh,aSyn 5UTR inh,Ba/F3 V617F tox,KLF5 confirm,IEC-6 tox-2,IEC-6 tox confirm
CCOC(=O)c1sc2nc(SCC#N)n(CC3CCCO3)c(=O)c2c1C (configuration not stated),-30,8,2,-5,-6,0,/,/,/
COc1ccc(CCC(=O)OCC(=O)c2cccc(OC)c2)cc1,1,3,-5,-2,-4,0,/,/,/
CCOc1ccc(N(CC(=O)Nc2ccccc2OCC)S(=O)(=O)c2c(C)noc2C)cc1,75*,/,90*,/,95*,/,79*,59*,54*
COc1ccc(-n2c3c(cc(C(=O)NNc4ccccc4)c2=O)C(=O)CC(C)(C)C3)cc1,-11,-3,-4,-2,24,-1,/,/,/
Cc1cccc2c(C(=O)N3CCN(c4ccccc4)CC3)cc(-c3ccncc3)nc12,64*,/,71*,/,94*,/,71*,46*,53*
COc1ccc2[nH]c3c(C)c4ccncc4c(C)c3c2c1,75*,60*,74*,/,109*,65*,77*,59*,58*
COCCOC(=O)c1[nH]c2c(c1C)C(=O)CC(c1cccs1)C2 (configuration not stated),71*,75*,79*,85*,64*,74*,73*,59*,55*
CCOc1cc(C#N)c(NC(=O)c2cccnc2)cc1OCC,73*,77*,82*,89*,41,84*,79*,50*,56*
COc1ccc2c(c1)sc(N)[n+]2Cc1cc(C)cc2cccnc12,69*,79*,80*,95*,114*,82*,73*,61*,63*
O=C(NNc1ncc(C(F)(F)F)cc1Cl)c1c(Cl)cccc1Cl,71*,83*,46*,15,-12,83*,44,14,32*
O=C(Cc1n[nH]c(=O)c2ccccc12)OCC(=O)c1ccc2c(c1)OCCO2,77*,82*,89*,95*,80*,83*,65*,72*,60*
COC(=O)c1[nH]c2c(c1C)C(=O)CC(c1cccc(OC)c1)C2 (configuration not stated),78*,/,86*,/,41,/,89*,64*,62*
O=C(N/N=C/c1ccccc1O)c1ccc2c(c1)OCO2,72*,/,76*,/,-47,/,4,12,19
CCOc1ncccc1C(=O)N1CCN(c2cccc(C)c2C)CC1,73*,81*,86*,95*,-15,81*,85*,60*,54*
CCN(CC)c1ccc(/C=N/N=C(N)N)c(O)c1,75*,75*,69*,92*,87*,78*,77*,67*,57*
CC(=O)NC(c1cccc([N+](=O)[O-])c1)c1ccc2cccnc2c1O (configuration not stated),62*,/,94*,/,123*,/,96*,80*,77*
Cc1ccc(NC(=S)NC(=O)C2CC2)c(C)c1,-82,/,-8,/,-119,/,/,/,/
O=C(Nc1ccc(S(=O)(=O)N2CCOCC2)cc1)c1ccc([N+](=O)[O-])o1,99*,66*,67*,/,-120,68*,5,8,11
CCOCCOC(=O)c1[nH]c2c(c1C)C(=O)CC(c1ccccc1)C2 (configuration not stated),78*,/,91*,/,41,/,87*,66*,76*
N#Cc1ccc(-c2cccs2)nc1SCc1cccnc1,62*,69*,79*,/,90*,73*,75*,64*,64*
Nc1ccc(C(=O)n2c3ccccc3c3ccccc32)cc1,79*,73*,83*,94*,117*,68*,85*,60*,58*
COc1cccc(CC(=O)Nc2cc(C(F)(F)F)ccc2N2CCCC2)c1,-22,/,3,/,-26,/,/,/,/
O=C(O)CSc1cc(NS(=O)(=O)c2cccc([N+](=O)[O-])c2)c2ccccc2c1O,17,0,16,/,-3,4,/,/,/
COc1cc(/C=C(\C#N)C(=O)N2CCOCC2)ccc1OCc1ccccc1,-20,8,-1,-37,-120,-1,/,/,/
CCOc1ncccc1C(=O)N1CCN(c2cc(Cl)ccc2C)CC1,68*,68*,82*,91*,57,65*,78*,64*,61*
SMILES,KLF5 inh,BaF3 parental,IEC-6 tox-1,APP 5UTR inh,aSyn 5UTR inh,Ba/F3 V617F tox,KLF5 confirm,IEC-6 tox-2,IEC-6 tox confirm
COc1ccc(C2C(O)C(c3c[nH]c4ccccc34)=NN2C(=O)CCl)cc1 (configuration not stated),102*,/,102*,/,108*,/,99*,101*,100*
NNC(=O)c1[nH]c2ccccc2c1-c1ccccc1,82*,/,95*,/,96*,/,0,1,11
C/C(=N\NC(=O)c1c([N+](=O)[O-])c(C)nn1C)c1ccc(NC(=O)C2CCCC2)cc1,65*,/,77*,/,81*,/,76*,54*,64*
C/C(=N\NC(=O)c1c([N+](=O)[O-])c(C)nn1C)c1ccc(NC(=O)c2ccc(C)o2)cc1,-53,/,-3,/,-104,/,/,/,/
CCN(CC(=O)Nc1ccc(NC(C)=O)cc1)C(=O)Cc1ccc(Cl)c(Cl)c1,-1,/,4,/,6,/,/,/,/
CCCCN(CC)S(=O)(=O)c1ccc(C(=O)Nc2nnc(COC)o2)cc1,-3,-2,-5,-21,8,-2,/,/,/
CCC1CN(C(=O)N2CCC(C(=O)NCc3ccc(C)o3)CC2)c2ccccc2O1 (configuration not stated),-6,/,1,/,44,/,/,/,/
CCCCCOC(=O)c1[nH]c2c(c1C)C(=O)CC(c1ccco1)C2 (configuration not stated),79*,95*,94*,95*,54,95*,88*,77*,79*
CCOC(=O)N1CCN(S(=O)(=O)c2ccc(C)c(C)c2)CC1,-24,2,-3,17,9,-3,/,/,/
C/C(=N\NC(=O)c1c(Cl)c(C)nn1C)c1ccc(NC(=O)C2CCC2)cc1,65*,/,73*,/,44,/,83*,60*,52*
O=c1nccc(N/N=C/c2ccccc2O)[nH]1,88*,/,96*,/,-4,/,-4,11,16
